In PubChem BioAssay AID1159580 (chemical genetic matrix, 2015):
Several values for one entry are separate records, joined by “and”; a condition that tells them apart may be missing. Identical values can stand only once. Screen size: about 5,500 compounds; about 2,000 (36%) were called active. Roughly 18% stayed inconclusive and do not appear here. No stated cut-off is given here; in the data, active means normalized growth mostly below about 0.91 (no sharp cut-off); inconclusive means no clear call, values can overlap the other calls; inactive means mostly above about 0.92. This is one part of the list.

Assay: chemical genetic growth profiling, strain panel (AID 1159580);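 further: tested at 20 µM; growth read once vehicle control cultures reached saturation at 30 °C; 1 = growth at the plate median or of vehicle wells; lower values mean less growth of the strain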
Details: S. cerevisiae deletion strains, growth OD

Measured: normalized growth

NC(N)=NC(=O)c1nc(Cl)c(N)nc1N
inactive: locus YAL013W, strain DEP1, hits give low values 0.935 | locus YAL021C, strain ccr4, hits give low values 0.977 | locus YAL026C, strain drs2, hits give low values 1.01 | locus YAL030W, strain snc1, hits give low values 1.01 | locus YAL040C, strain CLN3, hits give low values 1 | locus YBL061C, strain skt5, hits give low values 1.04 | locus YBR009C, strain hhf1, hits give low values 1.01 | locus YBR021W, strain FUR4, hits give low values 0.86 | locus YBR023C, strain chs3, hits give low values 1.04 | locus YBR171W, strain sec66, hits give low values 1.02 | locus YBR229C, strain ROT2, hits give low values 1 | locus YBR231C, strain swc5, hits give low values 1.02 | locus YBR279W, strain paf1, hits give low values 1.01 | locus YCL011C, strain gbp2, hits give low values 0.998 | locus YCL016C, strain dcc1, hits give low values 0.997 | locus YCL029C, strain bik1, hits give low values 1.02 | locus YCL061C, strain MRC1 (second series), hits give low values 0.995 | locus YCL061C, strain MRC1, hits give low values 1.03 | locus YCL069W, strain vba3, hits give low values 1.02 | locus YCR088W, strain abp1, hits give low values 1.03 | locus YDL005C, strain med2, hits give low values 1.02 | locus YDL035C, strain GPR1, hits give low values 0.983 | locus YDL040C, strain nat1, hits give low values 1.02 | locus YDL074C, strain BRE1, hits give low values 0.975 | locus YDL101C, strain DUN1, hits give low values 1.03 | locus YDL185W, strain tfp1, hits give low values 1.03 | locus YDL192W, strain arf1, hits give low values 1.02 | locus YDR001C, strain nth1, hits give low values 1.04 | locus YDR069C, strain doa4, hits give low values 1.04 | locus YDR101C, strain arx1, hits give low values 1.01 | locus YDR137W, strain rgp1, hits give low values 1.02 | locus YDR159W, strain sac3, hits give low values 1 | locus YDR162C, strain NBP2, hits give low values 1.02 | locus YDR195W, strain ref2 1.04 | locus YDR297W, strain sur2, hits give low values 1.02 | locus YDR318W, strain mcm21, hits give low values 1.02 | locus YDR334W, strain swr1, hits give low values 1.01 | locus YDR335W, strain msn5, hits give low values 1.01 | locus YDR388W, hits give low values 1.01 | locus YDR392W, strain spt3, hits give low values 0.988 | locus YDR502C, strain sam2, hits give low values 1.02 | locus YEL003W, strain gim4, hits give low values 1.02 | locus YEL037C, strain rad23, hits give low values 1.02 | locus YEL061C, strain CIN8 (second series), hits give low values 1.03 | locus YEL061C, strain CIN8, hits give low values 1 | locus YER002W, strain NOP16, hits give low values 1 | locus YER015W, strain faa2, hits give low values 1.03 | locus YER016W, strain bim1, hits give low values 1.02 | locus YER110C, hits give low values 1.02 | locus YER111C, strain swi4, hits give low values 1.03 | locus YER155C, strain BEM2 (second series), hits give low values 1.05 | locus YER155C, strain BEM2, hits give low values 1.01 | locus YER167W, strain BCK2, hits give low values 1 | locus YFR010W, strain ubp6, hits give low values 1.01 | locus YGL078C, strain dbp3, hits give low values 1.01 | locus YGL086W, strain mad1, hits give low values 1.01 | locus YGL167C, strain pmr1, hits give low values 1.04 | locus YGL173C, strain kem1, hits give low values 1.04 | locus YGL227W, strain vid30, hits give low values 1.03 | locus YGL240W, strain doc1, hits give low values 1.05 | locus YGL248W, strain PDE1, hits give low values 1.01 | locus YGL253W, strain hxk2, hits give low values 1 | locus YGR135W, strain pre9, hits give low values 0.987 | locus YGR229C, strain SMI1, hits give low values 0.994 | locus YGR252W, strain gcn5, hits give low values 0.896 | locus YHR013C, strain ard1, hits give low values 0.998 | locus YHR027C, strain rpn1, hits give low values 1.02 | locus YHR030C, strain SLT2, hits give low values 1.01 and 1 | locus YHR079C, strain IRE1 (second series), hits give low values 1.01 | locus YHR079C, strain IRE1, hits give low values 1 | locus YHR094C, strain hxt1, hits give low values 1.01 | locus YHR129C, strain ARP1, hits give low values 1.02 | locus YHR142W, strain chs7, hits give low values 1.02 | locus YHR200W, strain rpn10, hits give low values 1.02 | locus YIL066C, strain RNR3, hits give low values 1.02 | locus YIL073C, strain SPO22, hits give low values 1 | locus YIL125W, strain kgd1, hits give low values 1.01 | locus YIR030C, strain dcg1, hits give low values 1.02 | locus YJL092W, strain hpr5, hits give low values 1.01 | locus YJL095W, strain BCK1 (second series), hits give low values 1.03 | locus YJL095W, strain BCK1, hits give low values 0.962 and 1.01 | locus YJL115W, strain asf1, hits give low values 1.02 | locus YJL129C, strain trk1, hits give low values 1.04 | locus YJL134W, strain LCB3, hits give low values 1 | locus YJL154C, strain vps35, hits give low values 1.01 | locus YJL164C, strain tpk1, hits give low values 0.995 | locus YJL166W, strain qcr8, hits give low values 1.04 | locus YJL168C, strain set2, hits give low values 1.02 | locus YJL187C, strain SWE1 (second series), hits give low values 1.01 | locus YJL187C, strain SWE1, hits give low values 1.02 | locus YJR043C, strain POL32, hits give low values 1.02 | locus YJR066W, strain TOR1, hits give low values 0.959 | locus YJR075W, strain HOC1, hits give low values 1.02
